Data on 38 compounds can be found in PubChem BioAssay (NCI).

The structures appear in SMILES notation. About 79,000 compounds went through this panel and 15% of them were active in at least one assay; those are over-represented in the sample as a whole. Activity calls are given as the source filed them. Cut-off read from the data, not from the text of the source: active = growth inhibition above about 70%; inactive = the rest.

The nature of one experiment: NCI Yeast Anticancer Drug Screen. Data for the rad14 strain (AID 159).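 Note: 0% = growth of vehicle-treated control cultures.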 The settings on record: S. cerevisiae rad14 strain growth inhibition; at 3.7 µM; active compounds read high. The method, boiled down:
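Inhibition of growth is reported for a repair-deficient yeast mutant following compound treatment, calculated relative to cultures that received vehicle.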
`O=[N+]([O-])c1cc[n+]([O-])cc1`: the growth inhibition was 1% (inactive).

As for `CC1(C)CC(=O)C(/C=N/c2nc(-c3ccccc3)cs2)=C(O)C1`, the growth inhibition was 5% (inactive).

As for `Nc1nc(N)c2nc(CNc3ccc(C(=O)NC(CCC(=O)O)C(=O)O)cc3F)cnc2n1` (stereo unspecified), the growth inhibition was -19% (inactive).

`COC(=O)CC1(O)C(/C=C/c2ccccc2)C(C(=O)OC)C(=O)C(C(=O)OC)C1C(=O)OC` (stereo unspecified): the growth inhibition was -1% (inactive).

Regarding `CC(C)(C)c1ccc(NS(=O)(=O)c2ccc(N)cc2)cc1`, the growth inhibition is -1% (inactive).

Take `CCN(CC)CCNc1ccc([N+](=O)[O-])c2nc3ccccc3c(N)c12`: the growth inhibition is -19% (inactive).

On to `CCCCN(CCCC)C(=O)/C=C/c1ccccc1`, for which the growth inhibition is -9% (inactive).

For `O=c1[nH]c(-c2ccccc2)nc2c1sc1nc3ccccc3n12`, the growth inhibition is -22% (inactive).

As to `O=[N+]([O-])c1ccc2c(c1)/C(=N/N=C1c3ccccc3Cc3ccccc31)c1cc([N+](=O)[O-])cc([N+](=O)[O-])c1-2`, the growth inhibition was 53% (inactive).

As for `CC(C)C(C)/C=C\C(C)C1CCC2C3=CC=C4CC(O)CCC4(C)C3CCC21C` (stereo unspecified), the growth inhibition is 6% (inactive).

On to `O=C1Nc2ccc(Br)cc2C1=Nc1ccc2c(c1)OCO2`, for which the growth inhibition is -29% (inactive).

In the case of `CCCCOCn1c(=O)[nH]c(=O)c2cc(Br)ccc21`, the growth inhibition was -50% (inactive).

As to `Cc1ccc(S/C(=C\C(=O)O)c2ccccc2)cc1`, the growth inhibition is 3% (inactive).

In the case of `O=[N+]([O-])/C=C/c1cc(Cl)c(/C=C/[N+](=O)[O-])cc1Cl`, the growth inhibition is 68% (inactive).

With `Cc1cc(S(=O)(=O)Nc2nnc3cnc4ccccc4n23)c(S)cc1Cl`, the growth inhibition was 3% (inactive).

Turning to `O=C(/C=C/c1cc(Cl)cc(Cl)c1O)c1cccc(O)c1`, the growth inhibition is 48% (inactive).

`NC1CCCCC1N.Nc1c(N=Nc2ccc(-c3ccc(N=Nc4cc(S(=O)(=O)[O-])c5ccccc5c4N)cc3)cc2)cc(S(=O)(=O)[O-])c2ccccc12.[OH3+].[OH3+].[Pt+4]`: the growth inhibition was 13% (inactive).

Regarding `COC(=O)CCC(NC(=S)N/N=C(\C)c1ccccn1)C(=O)OC` (stereo unspecified), the growth inhibition was -3% (inactive).

With `NC(=O)C(=O)NNc1ccccc1`, the growth inhibition was 0% (inactive).

`COc1cc(C2SCC(=O)N2c2ccc(-c3ccc(-n4c(-c5ccccc5)nc5ccccc5c4=O)cc3)cc2)ccc1O` (stereo unspecified): the growth inhibition was -1% (inactive).

Take `COc1ccc(/C=C/c2sc3ccccc3[n+]2CCCCI)cc1OC`: the growth inhibition is -3% (inactive).

In the case of `Cc1c(C(C)C)cc(OCCO)cc1C(C)C`, the growth inhibition was -7% (inactive).

As to `Cc1cc(NCCCCCCCCNc2cc(C)nc3cc(N)ccc23)c2ccc(N)cc2n1`, the growth inhibition is -35% (inactive).

Take `C=C(Cl)COC(=O)Nc1cccc(Cl)c1`: the growth inhibition was 2% (inactive).

Consider `CC(=O)OC1CC2C(C)(C)C(=O)C=C[C@]2(C)C2CCC3(C)C(=CCC3[C@H](CO)C[C@H](O)C(=O)C(C)(C)O)[C@]12C` (stereo partly specified), for which the growth inhibition is -46% (inactive).

Take `COc1ccc(/C=C/C(=O)c2ccccc2)cc1OC`: the growth inhibition was 5% (inactive).

For `COc1c(O)c(C=O)c(Br)c(C=O)c1O`, the growth inhibition was 4% (inactive).

For the compound `O=[N+]([O-])c1cc(Cl)cnc1Br`, the growth inhibition was 1% (inactive).

On to `Cc1ccc2c(c1)C1(SC(C)C(=O)N1c1ccc(Cl)cc1)C(=O)N2` (stereo unspecified), for which the growth inhibition was 3% (inactive).

As for `COc1cc(CSc2ccc(O)cc2)cc(O)c1O`, the growth inhibition is 2% (inactive).

Take `Cc1ccc2c3ccc4c(c3n(C)c2c1)C(=O)C=CC4=O`: the growth inhibition was -12% (inactive).

With `O=C(Nc1ccc(Cl)cc1)Nc1nnc2nc(C(C(=O)c3cccc([N+](=O)[O-])c3Cl)c3nc4nnc(NC(=O)Nc5ccc(Cl)cc5)n4[nH]c3=O)c(=O)[nH]n12`, the growth inhibition was -3% (inactive).

Consider `O=C(O)C1CC(c2ccccc2)=NN1c1ccccc1` (stereo unspecified), for which the growth inhibition was -15% (inactive).

On to `CCCCc1ccc(-n2c(C)c(COC(=O)NC)c(COC(=O)NC)c2C)cc1`, for which the growth inhibition is -11% (inactive).

Take `CCC(=O)c1cc(C(=O)C(=S)SC)cc(C(=O)C(=S)SC)c1`: the growth inhibition was 22% (inactive).

On to `CCn1c(O)c(C=Nc2ccccc2)s/c1=N/Nc1nc(-c2ccccc2)cs1`, for which the growth inhibition is 6% (inactive).

As to `Cc1ccccc1N=C(NO)c1ccccc1`, the growth inhibition is -4% (inactive).

Regarding `Cc1nc2ccccc2nc1NNc1ccccc1`, the growth inhibition was -7% (inactive).

Staying with this experiment, now noted: S. cerevisiae rad14 strain growth inhibition; at 11.0 µM; active compounds read high.
For the compound `O=[N+]([O-])c1cc[n+]([O-])cc1`, the growth inhibition is -1% (inactive).

With `CC1(C)CC(=O)C(/C=N/c2nc(-c3ccccc3)cs2)=C(O)C1`, the growth inhibition is 17% (inactive).

In the case of `Nc1nc(N)c2nc(CNc3ccc(C(=O)NC(CCC(=O)O)C(=O)O)cc3F)cnc2n1` (stereo unspecified), the growth inhibition was 0% (inactive).

`COC(=O)CC1(O)C(/C=C/c2ccccc2)C(C(=O)OC)C(=O)C(C(=O)OC)C1C(=O)OC` (stereo unspecified): the growth inhibition was 0% (inactive).

`CC(C)(C)c1ccc(NS(=O)(=O)c2ccc(N)cc2)cc1`: the growth inhibition was 1% (inactive).

On to `CCN(CC)CCNc1ccc([N+](=O)[O-])c2nc3ccccc3c(N)c12`, for which the growth inhibition was -26% (inactive).

As to `CCCCN(CCCC)C(=O)/C=C/c1ccccc1`, the growth inhibition was -3% (inactive).

For `O=c1[nH]c(-c2ccccc2)nc2c1sc1nc3ccccc3n12`, the growth inhibition was -24% (inactive).

Regarding `O=[N+]([O-])c1ccc2c(c1)/C(=N/N=C1c3ccccc3Cc3ccccc31)c1cc([N+](=O)[O-])cc([N+](=O)[O-])c1-2`, the growth inhibition is 98% (active).

With `CC(C)C(C)/C=C\C(C)C1CCC2C3=CC=C4CC(O)CCC4(C)C3CCC21C` (stereo unspecified), the growth inhibition was 1% (inactive).

Take `O=C1Nc2ccc(Br)cc2C1=Nc1ccc2c(c1)OCO2`: the growth inhibition is -32% (inactive).

Take `CCCCOCn1c(=O)[nH]c(=O)c2cc(Br)ccc21`: the growth inhibition was -39% (inactive).

As for `Cc1ccc(S/C(=C\C(=O)O)c2ccccc2)cc1`, the growth inhibition was 7% (inactive).

Turning to `O=[N+]([O-])/C=C/c1cc(Cl)c(/C=C/[N+](=O)[O-])cc1Cl`, the growth inhibition is 93% (active).

Regarding `Cc1cc(S(=O)(=O)Nc2nnc3cnc4ccccc4n23)c(S)cc1Cl`, the growth inhibition is 9% (inactive).

For the compound `O=C(/C=C/c1cc(Cl)cc(Cl)c1O)c1cccc(O)c1`, the growth inhibition is 96% (active).

Consider `NC1CCCCC1N.Nc1c(N=Nc2ccc(-c3ccc(N=Nc4cc(S(=O)(=O)[O-])c5ccccc5c4N)cc3)cc2)cc(S(=O)(=O)[O-])c2ccccc12.[OH3+].[OH3+].[Pt+4]`, for which the growth inhibition is 85% (active).

In the case of `COC(=O)CCC(NC(=S)N/N=C(\C)c1ccccn1)C(=O)OC` (stereo unspecified), the growth inhibition is 21% (inactive).

As for `NC(=O)C(=O)NNc1ccccc1`, the growth inhibition was 13% (inactive).

Consider `COc1cc(C2SCC(=O)N2c2ccc(-c3ccc(-n4c(-c5ccccc5)nc5ccccc5c4=O)cc3)cc2)ccc1O` (stereo unspecified), for which the growth inhibition is 2% (inactive).

As for `COc1ccc(/C=C/c2sc3ccccc3[n+]2CCCCI)cc1OC`, the growth inhibition is -7% (inactive).

In the case of `Cc1c(C(C)C)cc(OCCO)cc1C(C)C`, the growth inhibition is -2% (inactive).

On to `Cc1cc(NCCCCCCCCNc2cc(C)nc3cc(N)ccc23)c2ccc(N)cc2n1`, for which the growth inhibition was 87% (active).

Turning to `C=C(Cl)COC(=O)Nc1cccc(Cl)c1`, the growth inhibition is 4% (inactive).

For `CC(=O)OC1CC2C(C)(C)C(=O)C=C[C@]2(C)C2CCC3(C)C(=CCC3[C@H](CO)C[C@H](O)C(=O)C(C)(C)O)[C@]12C` (stereo partly specified), the growth inhibition was -29% (inactive).

As for `COc1ccc(/C=C/C(=O)c2ccccc2)cc1OC`, the growth inhibition was 14% (inactive).

On to `COc1c(O)c(C=O)c(Br)c(C=O)c1O`, for which the growth inhibition is 11% (inactive).

In the case of `O=[N+]([O-])c1cc(Cl)cnc1Br`, the growth inhibition is 10% (inactive).

Turning to `Cc1ccc2c(c1)C1(SC(C)C(=O)N1c1ccc(Cl)cc1)C(=O)N2` (stereo unspecified), the growth inhibition was 12% (inactive).

As for `COc1cc(CSc2ccc(O)cc2)cc(O)c1O`, the growth inhibition was 5% (inactive).

As for `Cc1ccc2c3ccc4c(c3n(C)c2c1)C(=O)C=CC4=O`, the growth inhibition was -9% (inactive).

On to `O=C(Nc1ccc(Cl)cc1)Nc1nnc2nc(C(C(=O)c3cccc([N+](=O)[O-])c3Cl)c3nc4nnc(NC(=O)Nc5ccc(Cl)cc5)n4[nH]c3=O)c(=O)[nH]n12`, for which the growth inhibition was 0% (inactive).

As for `O=C(O)C1CC(c2ccccc2)=NN1c1ccccc1` (stereo unspecified), the growth inhibition was -18% (inactive).

On to `CCCCc1ccc(-n2c(C)c(COC(=O)NC)c(COC(=O)NC)c2C)cc1`, for which the growth inhibition was 89% (active).

With `CCC(=O)c1cc(C(=O)C(=S)SC)cc(C(=O)C(=S)SC)c1`, the growth inhibition was 94% (active).

In the case of `CCn1c(O)c(C=Nc2ccccc2)s/c1=N/Nc1nc(-c2ccccc2)cs1`, the growth inhibition was 9% (inactive).

For `Cc1ccccc1N=C(NO)c1ccccc1`, the growth inhibition is 6% (inactive).

As for `Cc1nc2ccccc2nc1NNc1ccccc1`, the growth inhibition was 0% (inactive).
